# Assays:
# Test in all cases: DAPPL (digital affinity profiling via proximity ligation, sequencing); 10 mM Tris-HCl pH 7.5, 50 mM NaCl, 1 mM DTT, 4% glycerol, room temperature, 30 min; GST-TFs on glutathione beads, 16-mer random dsDNA library, 0.1% formaldehyde crosslink after washing; high values mean tight binding
# FLI1 = molecular target: T1, FLI1 (Homo sapiens, UniProt Q01543 1-452); settings: protein: recombinant; tags: N-terminal GST; dsDNA, one strand shown
# T1 sequence: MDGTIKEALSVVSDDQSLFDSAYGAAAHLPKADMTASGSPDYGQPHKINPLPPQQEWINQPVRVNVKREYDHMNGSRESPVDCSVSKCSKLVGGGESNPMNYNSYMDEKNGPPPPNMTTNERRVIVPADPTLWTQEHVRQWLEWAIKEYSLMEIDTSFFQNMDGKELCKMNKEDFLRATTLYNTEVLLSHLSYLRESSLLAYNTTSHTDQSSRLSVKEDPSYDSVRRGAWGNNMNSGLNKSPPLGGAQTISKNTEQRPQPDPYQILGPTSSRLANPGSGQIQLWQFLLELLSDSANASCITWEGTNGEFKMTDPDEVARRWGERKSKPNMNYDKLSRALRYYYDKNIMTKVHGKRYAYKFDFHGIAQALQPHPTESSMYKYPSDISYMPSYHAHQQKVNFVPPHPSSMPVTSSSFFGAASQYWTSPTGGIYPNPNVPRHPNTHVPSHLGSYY
# How it was run: (§1)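 The binding signal reported is, for every hexamer, its read frequency for a factor over its read frequency for the tag-only sample. Reads came from pools of yeast-expressed, GST-fused human transcription factors on glutathione beads, barcoded with DNA and mixed with that sample, which were incubated with 200 nmole of a random double-stranded 16-mer DNA library in Tris/NaCl/DTT/glycerol buffer at room temperature for 30 min. After washing, the pools were crosslinked with 0.1% formaldehyde, proximity-ligated with BsaI/T4 ligase for 1 h at 37 °C, PCR-amplified and sequenced on an Illumina NextSeq500.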
# ELK1 = molecular target: T2, ELK1 (Homo sapiens, UniProt P19419 1-428); settings: protein: recombinant; tags: N-terminal GST; dsDNA, one strand shown
# T2 sequence: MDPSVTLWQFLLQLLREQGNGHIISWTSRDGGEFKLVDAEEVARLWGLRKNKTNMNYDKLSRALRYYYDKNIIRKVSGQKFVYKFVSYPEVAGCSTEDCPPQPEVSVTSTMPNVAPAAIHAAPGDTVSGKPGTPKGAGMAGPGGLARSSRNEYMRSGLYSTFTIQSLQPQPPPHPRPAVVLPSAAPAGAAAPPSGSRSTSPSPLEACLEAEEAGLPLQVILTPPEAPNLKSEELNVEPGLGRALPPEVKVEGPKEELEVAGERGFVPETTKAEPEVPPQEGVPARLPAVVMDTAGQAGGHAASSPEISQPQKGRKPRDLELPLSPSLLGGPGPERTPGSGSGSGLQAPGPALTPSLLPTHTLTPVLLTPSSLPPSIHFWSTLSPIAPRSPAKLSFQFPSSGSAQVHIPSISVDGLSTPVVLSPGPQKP
# How it was run: as §1
# GABPA = molecular target: T3, GABPA (Homo sapiens, UniProt Q06546 1-454); settings: protein: recombinant; tags: N-terminal GST; dsDNA, one strand shown
# T3 sequence: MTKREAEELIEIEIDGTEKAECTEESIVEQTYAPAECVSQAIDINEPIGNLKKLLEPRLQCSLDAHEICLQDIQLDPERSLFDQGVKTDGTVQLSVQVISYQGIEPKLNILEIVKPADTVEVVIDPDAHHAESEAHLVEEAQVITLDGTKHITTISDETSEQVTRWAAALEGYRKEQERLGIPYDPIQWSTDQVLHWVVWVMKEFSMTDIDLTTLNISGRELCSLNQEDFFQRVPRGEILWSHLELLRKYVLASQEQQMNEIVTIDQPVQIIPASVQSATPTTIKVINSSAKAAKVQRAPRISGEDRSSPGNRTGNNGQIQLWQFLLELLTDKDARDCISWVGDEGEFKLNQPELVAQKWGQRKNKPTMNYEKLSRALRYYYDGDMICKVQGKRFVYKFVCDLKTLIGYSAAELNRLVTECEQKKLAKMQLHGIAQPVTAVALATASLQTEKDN
# How it was run: as §1
# ERG = molecular target: T4, ERG (Homo sapiens, UniProt P11308 1-479); settings: protein: recombinant; tags: N-terminal GST; dsDNA, one strand shown
# T4 sequence: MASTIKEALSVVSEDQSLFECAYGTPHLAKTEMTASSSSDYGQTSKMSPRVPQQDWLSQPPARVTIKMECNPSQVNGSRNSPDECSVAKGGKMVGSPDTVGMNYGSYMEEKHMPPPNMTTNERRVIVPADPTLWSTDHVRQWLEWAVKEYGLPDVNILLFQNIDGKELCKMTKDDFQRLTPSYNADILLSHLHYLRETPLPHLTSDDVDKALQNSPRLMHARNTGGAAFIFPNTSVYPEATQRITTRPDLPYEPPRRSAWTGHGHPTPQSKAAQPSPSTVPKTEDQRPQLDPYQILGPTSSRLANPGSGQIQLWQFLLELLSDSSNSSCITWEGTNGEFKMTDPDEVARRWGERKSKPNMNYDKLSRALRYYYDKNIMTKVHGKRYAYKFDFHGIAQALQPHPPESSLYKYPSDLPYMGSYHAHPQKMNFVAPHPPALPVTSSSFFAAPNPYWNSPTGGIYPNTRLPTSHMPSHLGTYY
# How it was run: as §1
# ELF1 = ELF1 (Homo sapiens, UniProt P32519 1-619); settings: protein: recombinant; tags: N-terminal GST; dsDNA, one strand shown
# Sequence of ELF1 (P32519 whole entry): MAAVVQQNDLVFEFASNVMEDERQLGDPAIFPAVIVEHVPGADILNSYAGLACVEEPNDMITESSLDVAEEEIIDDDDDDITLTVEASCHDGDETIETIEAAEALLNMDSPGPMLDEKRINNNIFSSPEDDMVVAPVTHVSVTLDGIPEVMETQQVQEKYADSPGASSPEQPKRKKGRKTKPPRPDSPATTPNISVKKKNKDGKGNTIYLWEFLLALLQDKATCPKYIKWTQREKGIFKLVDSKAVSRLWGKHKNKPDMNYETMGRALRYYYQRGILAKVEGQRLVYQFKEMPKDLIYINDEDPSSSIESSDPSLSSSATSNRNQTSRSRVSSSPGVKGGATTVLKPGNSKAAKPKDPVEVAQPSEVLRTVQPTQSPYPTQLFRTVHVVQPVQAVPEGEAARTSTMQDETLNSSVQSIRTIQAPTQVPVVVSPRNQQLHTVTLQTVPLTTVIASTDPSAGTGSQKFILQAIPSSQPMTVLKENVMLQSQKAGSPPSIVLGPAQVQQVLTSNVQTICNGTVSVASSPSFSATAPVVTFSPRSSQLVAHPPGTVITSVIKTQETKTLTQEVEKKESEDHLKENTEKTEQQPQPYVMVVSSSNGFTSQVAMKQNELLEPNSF
# How it was run: as §1
# EHF = molecular target: T5, EHF (Homo sapiens, UniProt Q9NZC4 1-300); settings: protein: recombinant; tags: N-terminal GST; dsDNA, one strand shown
# T5 sequence: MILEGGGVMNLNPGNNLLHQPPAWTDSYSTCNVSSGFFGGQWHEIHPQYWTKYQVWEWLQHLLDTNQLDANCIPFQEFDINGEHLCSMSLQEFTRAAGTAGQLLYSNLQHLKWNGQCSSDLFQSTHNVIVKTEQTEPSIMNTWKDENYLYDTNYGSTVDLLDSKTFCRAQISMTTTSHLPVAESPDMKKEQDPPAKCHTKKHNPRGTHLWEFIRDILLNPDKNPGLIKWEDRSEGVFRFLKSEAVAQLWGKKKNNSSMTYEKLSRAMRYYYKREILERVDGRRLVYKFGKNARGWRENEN
# How it was run: as §1
# SPI1 = SPI1 (Homo sapiens, UniProt P17947 1-270); settings: protein: recombinant; tags: N-terminal GST; dsDNA, one strand shown
# How it was run: as §1
# SPIB = SPIB (Homo sapiens, UniProt Q01892 1-262); settings: protein: recombinant; tags: N-terminal GST; dsDNA, one strand shown
# Sequence of SPIB (Q01892 whole entry): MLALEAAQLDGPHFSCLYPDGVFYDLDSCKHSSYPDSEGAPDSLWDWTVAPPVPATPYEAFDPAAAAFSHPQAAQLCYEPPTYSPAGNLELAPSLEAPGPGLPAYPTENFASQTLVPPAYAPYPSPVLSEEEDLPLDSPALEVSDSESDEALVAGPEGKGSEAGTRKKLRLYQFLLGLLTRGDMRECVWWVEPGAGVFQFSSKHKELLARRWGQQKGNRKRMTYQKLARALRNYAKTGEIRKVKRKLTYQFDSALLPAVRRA
# How it was run: as §1
# ELK3 = molecular target: T6, ELK3 (Homo sapiens, UniProt P41970 1-407); settings: protein: recombinant; tags: N-terminal GST; dsDNA, one strand shown
# T6 sequence: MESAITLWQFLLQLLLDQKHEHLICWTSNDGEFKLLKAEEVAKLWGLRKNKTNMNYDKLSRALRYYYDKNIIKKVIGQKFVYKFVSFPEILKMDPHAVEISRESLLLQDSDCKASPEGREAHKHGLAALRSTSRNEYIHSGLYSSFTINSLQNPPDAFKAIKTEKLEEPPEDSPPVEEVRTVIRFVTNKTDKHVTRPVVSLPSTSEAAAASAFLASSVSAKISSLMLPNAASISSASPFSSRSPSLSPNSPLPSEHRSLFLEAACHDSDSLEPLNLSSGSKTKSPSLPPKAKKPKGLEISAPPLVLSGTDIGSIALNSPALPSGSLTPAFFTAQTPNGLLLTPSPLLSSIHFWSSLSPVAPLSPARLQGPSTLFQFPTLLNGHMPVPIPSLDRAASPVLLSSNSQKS
# How it was run: as §1
# FEV = molecular target: T7, FEV (Homo sapiens, UniProt Q99581 1-238); settings: protein: recombinant; tags: N-terminal GST; dsDNA, one strand shown
# T7 sequence: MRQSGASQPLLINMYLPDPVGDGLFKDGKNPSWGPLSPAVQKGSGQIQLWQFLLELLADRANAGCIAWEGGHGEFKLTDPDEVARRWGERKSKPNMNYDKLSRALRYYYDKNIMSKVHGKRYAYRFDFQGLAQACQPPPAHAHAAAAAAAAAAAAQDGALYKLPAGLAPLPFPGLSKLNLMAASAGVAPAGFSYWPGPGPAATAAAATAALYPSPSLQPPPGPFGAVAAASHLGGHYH
# How it was run: as §1
# ETV5 = ETV5 (Homo sapiens, UniProt P41161 1-510); settings: protein: recombinant; tags: N-terminal GST; dsDNA, one strand shown
# Sequence of ETV5 (P41161 whole entry): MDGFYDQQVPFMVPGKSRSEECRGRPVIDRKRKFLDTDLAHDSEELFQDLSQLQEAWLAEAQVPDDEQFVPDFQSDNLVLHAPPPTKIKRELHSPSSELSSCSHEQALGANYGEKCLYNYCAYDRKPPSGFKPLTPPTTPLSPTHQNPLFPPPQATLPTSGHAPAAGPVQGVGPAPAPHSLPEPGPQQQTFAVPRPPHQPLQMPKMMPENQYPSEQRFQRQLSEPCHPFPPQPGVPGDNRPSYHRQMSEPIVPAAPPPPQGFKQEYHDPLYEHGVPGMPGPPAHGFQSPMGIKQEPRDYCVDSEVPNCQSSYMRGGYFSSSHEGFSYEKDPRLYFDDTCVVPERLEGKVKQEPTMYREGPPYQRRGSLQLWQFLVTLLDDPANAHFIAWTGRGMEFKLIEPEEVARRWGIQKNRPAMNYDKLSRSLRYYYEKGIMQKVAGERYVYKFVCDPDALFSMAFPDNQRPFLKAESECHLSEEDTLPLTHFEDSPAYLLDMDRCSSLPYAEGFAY
# How it was run: as §1
# HSF1 = HSF1 (Homo sapiens, UniProt Q00613 1-529); settings: protein: recombinant; tags: N-terminal GST; chain copies: 3; dsDNA, one strand shown
# Sequence of HSF1 (Q00613 whole entry): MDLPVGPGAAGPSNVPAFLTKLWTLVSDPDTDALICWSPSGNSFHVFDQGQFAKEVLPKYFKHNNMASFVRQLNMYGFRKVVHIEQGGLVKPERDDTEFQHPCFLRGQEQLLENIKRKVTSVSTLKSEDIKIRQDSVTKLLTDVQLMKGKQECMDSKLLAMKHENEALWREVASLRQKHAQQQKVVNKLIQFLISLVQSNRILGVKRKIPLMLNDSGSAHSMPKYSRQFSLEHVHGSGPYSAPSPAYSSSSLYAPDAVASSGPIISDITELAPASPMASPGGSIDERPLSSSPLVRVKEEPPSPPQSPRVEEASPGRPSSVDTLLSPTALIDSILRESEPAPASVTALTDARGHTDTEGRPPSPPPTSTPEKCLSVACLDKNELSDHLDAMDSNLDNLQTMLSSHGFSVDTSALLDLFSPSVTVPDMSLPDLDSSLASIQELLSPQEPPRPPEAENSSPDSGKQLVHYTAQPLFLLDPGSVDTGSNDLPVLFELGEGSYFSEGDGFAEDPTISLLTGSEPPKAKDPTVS
# How it was run: as §1
# SPIC = molecular target: T8, SPIC (Homo sapiens, UniProt Q8N5J4 1-248); settings: protein: recombinant; tags: N-terminal GST; dsDNA, one strand shown
# T8 sequence: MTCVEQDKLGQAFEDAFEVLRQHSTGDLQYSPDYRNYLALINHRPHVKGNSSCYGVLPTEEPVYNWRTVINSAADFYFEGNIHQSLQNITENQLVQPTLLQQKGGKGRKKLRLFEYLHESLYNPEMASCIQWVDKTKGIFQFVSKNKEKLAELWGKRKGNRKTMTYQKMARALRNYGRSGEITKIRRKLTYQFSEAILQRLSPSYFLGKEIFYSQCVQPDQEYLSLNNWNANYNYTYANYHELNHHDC
# How it was run: as §1
# ELF4 = ELF4 (Homo sapiens, UniProt Q99607 1-663); settings: protein: recombinant; tags: N-terminal GST; dsDNA, one strand shown
# Sequence of ELF4 (Q99607 whole entry): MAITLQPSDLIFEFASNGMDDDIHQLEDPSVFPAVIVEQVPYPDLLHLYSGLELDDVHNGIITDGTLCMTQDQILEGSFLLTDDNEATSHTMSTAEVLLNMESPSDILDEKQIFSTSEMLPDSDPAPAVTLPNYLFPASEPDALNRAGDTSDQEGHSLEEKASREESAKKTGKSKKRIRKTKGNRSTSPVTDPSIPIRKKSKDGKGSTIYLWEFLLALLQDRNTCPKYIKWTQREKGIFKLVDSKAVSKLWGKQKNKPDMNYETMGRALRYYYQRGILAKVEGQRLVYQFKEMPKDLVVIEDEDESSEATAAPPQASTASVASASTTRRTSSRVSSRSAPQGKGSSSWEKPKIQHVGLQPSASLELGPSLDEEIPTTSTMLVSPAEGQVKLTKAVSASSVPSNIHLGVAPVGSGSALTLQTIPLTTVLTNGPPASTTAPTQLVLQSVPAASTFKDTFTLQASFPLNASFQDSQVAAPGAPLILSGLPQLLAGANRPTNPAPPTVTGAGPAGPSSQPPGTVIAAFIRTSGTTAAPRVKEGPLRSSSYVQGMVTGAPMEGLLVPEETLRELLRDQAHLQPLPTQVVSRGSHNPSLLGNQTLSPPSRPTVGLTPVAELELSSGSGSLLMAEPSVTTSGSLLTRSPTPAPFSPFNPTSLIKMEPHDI
# How it was run: as §1
# ELK4 = molecular target: T9, ELK4 (Homo sapiens, UniProt P28324-2 1-405); settings: protein: recombinant; tags: N-terminal GST; dsDNA, one strand shown
# T9 sequence: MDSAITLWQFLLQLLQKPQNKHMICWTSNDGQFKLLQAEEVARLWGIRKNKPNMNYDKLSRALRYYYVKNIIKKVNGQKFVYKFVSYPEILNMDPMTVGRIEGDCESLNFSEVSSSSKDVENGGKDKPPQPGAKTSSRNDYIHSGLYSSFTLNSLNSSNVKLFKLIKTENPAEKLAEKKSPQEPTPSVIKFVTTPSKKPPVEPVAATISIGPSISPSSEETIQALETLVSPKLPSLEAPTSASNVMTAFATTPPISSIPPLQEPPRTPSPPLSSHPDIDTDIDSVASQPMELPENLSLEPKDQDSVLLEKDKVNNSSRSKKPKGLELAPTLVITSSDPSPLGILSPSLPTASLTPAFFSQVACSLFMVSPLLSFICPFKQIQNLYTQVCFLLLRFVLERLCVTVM
# How it was run: as §1
# ETV2 = molecular target: T10, ETV2 (Homo sapiens, UniProt O00321 1-342); settings: protein: recombinant; tags: N-terminal GST; dsDNA, one strand shown
# T10 sequence: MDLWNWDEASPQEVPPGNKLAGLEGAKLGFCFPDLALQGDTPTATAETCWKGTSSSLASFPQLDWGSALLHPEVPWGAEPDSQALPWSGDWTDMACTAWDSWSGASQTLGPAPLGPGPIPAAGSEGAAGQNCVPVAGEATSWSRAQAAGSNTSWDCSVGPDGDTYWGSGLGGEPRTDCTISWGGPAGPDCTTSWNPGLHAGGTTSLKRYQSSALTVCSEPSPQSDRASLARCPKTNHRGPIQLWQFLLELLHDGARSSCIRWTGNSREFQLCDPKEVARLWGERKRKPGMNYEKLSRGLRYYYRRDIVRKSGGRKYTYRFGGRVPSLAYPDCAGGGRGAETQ
# How it was run: as §1
# ELF3 = molecular target: T11, ELF3 (Homo sapiens, UniProt P78545 1-371); settings: protein: recombinant; tags: N-terminal GST; dsDNA, one strand shown
# T11 sequence: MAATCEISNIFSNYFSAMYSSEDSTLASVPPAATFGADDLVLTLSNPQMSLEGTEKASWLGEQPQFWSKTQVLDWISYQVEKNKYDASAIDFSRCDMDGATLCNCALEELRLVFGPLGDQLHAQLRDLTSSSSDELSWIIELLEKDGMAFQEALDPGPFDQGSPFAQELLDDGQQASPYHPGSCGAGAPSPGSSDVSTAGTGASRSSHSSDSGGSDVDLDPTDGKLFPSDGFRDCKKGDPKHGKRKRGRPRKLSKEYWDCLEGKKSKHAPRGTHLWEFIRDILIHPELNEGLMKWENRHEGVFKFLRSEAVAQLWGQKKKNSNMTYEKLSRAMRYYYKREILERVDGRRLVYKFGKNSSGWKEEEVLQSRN
# How it was run: as §1
# ETV1 = ETV1 (Homo sapiens, UniProt P50549 1-477); settings: protein: recombinant; tags: N-terminal GST; dsDNA, one strand shown
# Sequence of ETV1 (P50549 whole entry): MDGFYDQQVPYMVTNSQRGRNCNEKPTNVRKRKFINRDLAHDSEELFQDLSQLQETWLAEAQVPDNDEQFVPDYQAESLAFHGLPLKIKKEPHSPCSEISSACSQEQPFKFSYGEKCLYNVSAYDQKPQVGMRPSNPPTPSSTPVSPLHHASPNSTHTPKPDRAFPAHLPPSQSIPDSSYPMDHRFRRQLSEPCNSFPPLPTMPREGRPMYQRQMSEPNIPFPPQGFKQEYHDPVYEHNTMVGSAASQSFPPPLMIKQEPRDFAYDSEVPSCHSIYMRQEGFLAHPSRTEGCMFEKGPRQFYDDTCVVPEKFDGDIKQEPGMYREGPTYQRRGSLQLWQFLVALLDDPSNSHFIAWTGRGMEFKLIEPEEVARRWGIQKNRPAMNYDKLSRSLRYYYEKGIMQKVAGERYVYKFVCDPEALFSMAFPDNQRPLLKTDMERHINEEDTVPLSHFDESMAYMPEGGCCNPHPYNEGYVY
# How it was run: as §1
sequence,measurement,setting,value
TGCTAC,binding signal,FLI1,"1.35 fold enrichment (6-mer frequency, TF over GST control)"
same,binding signal,ELK1,"1.26 fold enrichment (6-mer frequency, TF over GST control)"
same,binding signal,GABPA,"1.24 fold enrichment (6-mer frequency, TF over GST control)"
same,binding signal,ERG,"1.27 fold enrichment (6-mer frequency, TF over GST control)"
same,binding signal,ELF1,"1.25 fold enrichment (6-mer frequency, TF over GST control)"
same,binding signal,EHF,"1.23 fold enrichment (6-mer frequency, TF over GST control)"
same,binding signal,SPI1,"1.29 fold enrichment (6-mer frequency, TF over GST control)"
same,binding signal,SPIB,"1.25 fold enrichment (6-mer frequency, TF over GST control)"
same,binding signal,ELK3,"1.26 fold enrichment (6-mer frequency, TF over GST control)"
same,binding signal,FEV,"1.36 fold enrichment (6-mer frequency, TF over GST control)"
same,binding signal,ETV5,"1.25 fold enrichment (6-mer frequency, TF over GST control)"
same,binding signal,HSF1,"1.03 fold enrichment (6-mer frequency, TF over GST control)"
same,binding signal,SPIC,"1.41 fold enrichment (6-mer frequency, TF over GST control)"
same,binding signal,ELF4,"1.23 fold enrichment (6-mer frequency, TF over GST control)"
same,binding signal,ELK4,"1.4 fold enrichment (6-mer frequency, TF over GST control)"
same,binding signal,ETV2,"1.24 fold enrichment (6-mer frequency, TF over GST control)"
same,binding signal,ELF3,"1.25 fold enrichment (6-mer frequency, TF over GST control)"
same,binding signal,ETV1,"1.42 fold enrichment (6-mer frequency, TF over GST control)"

# — article PMC7862700, “An all-to-all approach to the identification of sequence-specific readers for epigenetic DNA modifications on cytosine”
